Data reported in PubChem BioAssay AID1159580 (chemical genetic matrix, 2015).
Several values for one entry are separate records, joined by “and”; a condition that tells them apart may be missing. Equal values may be shown once. The whole screen tested about 5,500 compounds, of which about 2,000 (36%) were called active. Inconclusive results (about 18%) are left out. No stated cut-off is given here; in the data, active means normalized growth mostly below about 0.91 (no sharp cut-off); inconclusive means no clear call, values can overlap the other calls; inactive means mostly above about 0.92. Some of the results follow.

Experiment: chemical genetic growth profiling, strain panel (AID 1159580);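 further: tested at 20 µM; growth read once vehicle control cultures reached saturation at 30 °C; 1 = growth at the plate median or of vehicle wells; lower values mean less growth of the strain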
Conditions: growth OD

Measured: normalized growth

CC(C[N+](C)(C)C)OC(N)=O (centres undefined)
inactive: S. cerevisiae deletion strains, locus YJR066W, strain TOR1, hits give low values 0.993 | S. cerevisiae deletion strains, locus YKL009W, strain mrt4, hits give low values 0.934 | S. cerevisiae deletion strains, locus YKL068W, hits give low values 0.991 | S. cerevisiae deletion strains, locus YKL085W, strain MDH1 (second series), hits give low values 0.996 | S. cerevisiae deletion strains, locus YKL085W, strain MDH1, hits give low values 0.996 | S. cerevisiae deletion strains, locus YKL160W, strain elf1, hits give low values 1.01 | S. cerevisiae deletion strains, locus YKL190W, strain CNB1, hits give low values 1 | S. cerevisiae deletion strains, locus YKR001C, strain vps1, hits give low values 0.96 | S. cerevisiae deletion strains, locus YKR026C, strain gcn3, hits give low values 1.02 | S. cerevisiae deletion strains, locus YKR091W, strain srl3, hits give low values 1.02 | S. cerevisiae deletion strains, locus YLL001W, strain dnm1, hits give low values 1.03 | S. cerevisiae deletion strains, locus YLL026W, hits give low values 1.01 | S. cerevisiae deletion strains, locus YLL041C, strain sdh2, hits give low values 1.04 | S. cerevisiae deletion strains, locus YLR027C, strain aat2, hits give low values 1.03 | S. cerevisiae deletion strains, locus YLR039C, strain RIC1, hits give low values 0.952 | S. cerevisiae deletion strains, locus YLR058C, strain SHM2, hits give low values 0.991 | S. cerevisiae deletion strains, locus YLR102C, strain apc9, hits give low values 0.983 | S. cerevisiae deletion strains, locus YLR113W, strain HOG1, hits give low values 0.957 | S. cerevisiae deletion strains, locus YLR221C, strain rsa3, hits give low values 1.04 | S. cerevisiae deletion strains, locus YLR258W, strain gsy2, hits give low values 1.04 | S. cerevisiae deletion strains, locus YLR262C, strain YPT6 (second series), hits give low values 1.02 | S. cerevisiae deletion strains, locus YLR262C, strain YPT6, hits give low values 0.939 | S. cerevisiae deletion strains, locus YLR268W, strain sec22, hits give low values 0.973 | S. cerevisiae deletion strains, locus YLR320W, strain mms22, hits give low values 1.03 | S. cerevisiae deletion strains, locus YLR330W, strain CHS5, hits give low values 0.994 | S. cerevisiae deletion strains, locus YLR342W, strain FKS1 (second series), hits give low values 1.06 | S. cerevisiae deletion strains, locus YLR342W, strain FKS1, hits give low values 1.02 | S. cerevisiae deletion strains, locus YLR357W, strain rsc2, hits give low values 1.02 | S. cerevisiae deletion strains, locus YLR370C, strain arc18, hits give low values 1.03 | S. cerevisiae deletion strains, locus YLR371W, strain rom2, hits give low values 0.976 | S. cerevisiae deletion strains, locus YLR384C, strain iki3, hits give low values 1.03 | S. cerevisiae deletion strains, locus YLR418C, strain cdc73, hits give low values 0.953 | S. cerevisiae deletion strains, locus YML016C, strain PPZ1, hits give low values 0.995 | S. cerevisiae deletion strains, locus YML032C, strain rad52, hits give low values 0.983 | S. cerevisiae deletion strains, locus YML120C, strain ndi1, hits give low values 1.03 | S. cerevisiae deletion strains, locus YML124C, strain tub3, hits give low values 0.986 | S. cerevisiae deletion strains, locus YMR058W, strain fet3, hits give low values 1.03 | S. cerevisiae deletion strains, locus YMR078C, strain ctf18, hits give low values 0.97 | S. cerevisiae deletion strains, locus YMR125W, strain sto1, hits give low values 1.05 | S. cerevisiae deletion strains, locus YMR129W, hits give low values 1.03 | S. cerevisiae deletion strains, locus YMR205C, strain PFK2, hits give low values 0.998 | S. cerevisiae deletion strains, locus YMR223W, strain ubp8, hits give low values 0.987 | S. cerevisiae deletion strains, locus YMR231W, strain pep5, hits give low values 1.02 | S. cerevisiae deletion strains, locus YMR307W, strain GAS1, hits give low values 1.09 | S. cerevisiae deletion strains, locus YNL067W, strain RPL9B, hits give low values 0.98 | S. cerevisiae deletion strains, locus YNL071W, strain lat1, hits give low values 1.01 | S. cerevisiae deletion strains, locus YNL128W, strain TEP1, hits give low values 0.975 and 0.99 | S. cerevisiae deletion strains, locus YNL153C, strain GIM3, hits give low values 0.995 | S. cerevisiae deletion strains, locus YNL175C, strain NOP13, hits give low values 0.997 | S. cerevisiae deletion strains, locus YNL183C, strain NPR1, hits give low values 0.96 | S. cerevisiae deletion strains, locus YNL197C, strain WHI3, hits give low values 1 | S. cerevisiae deletion strains, locus YNL209W, strain ssb2, hits give low values 1.03 | S. cerevisiae deletion strains, locus YNL224C, strain SQS1, hits give low values 0.995 | S. cerevisiae deletion strains, locus YNL233W, strain BNI4, hits give low values 0.999 | S. cerevisiae deletion strains, locus YNL248C, strain rpa49, hits give low values 1.01 | S. cerevisiae deletion strains, locus YNL250W, strain rad50, hits give low values 1 | S. cerevisiae deletion strains, locus YNL271C, strain bni1, hits give low values 0.973 | S. cerevisiae deletion strains, locus YNL298W, strain CLA4, hits give low values 0.976 | S. cerevisiae deletion strains, locus YNL307C, strain MCK1, hits give low values 0.97 | S. cerevisiae deletion strains, locus YNL322C, strain KRE1 (second series), hits give low values 1.01 | S. cerevisiae deletion strains, locus YNL322C, strain KRE1, hits give low values 0.992 | S. cerevisiae deletion strains, locus YNR049C, strain mso1, hits give low values 1.01 | S. cerevisiae deletion strains, locus YNR052C, strain pop2, hits give low values 0.982 | S. cerevisiae deletion strains, locus YOL006C, strain TOP1, hits give low values 1.02 | S. cerevisiae deletion strains, locus YOL012C, strain htz1 0.744 | S. cerevisiae deletion strains, locus YOL147C, strain pex11, hits give low values 0.987 | S. cerevisiae deletion strains, locus YOR001W, strain rrp6, hits give low values 1.03 | S. cerevisiae deletion strains, locus YOR061W, strain CKA2, hits give low values 0.99 | S. cerevisiae deletion strains, locus YOR069W, strain VPS5, hits give low values 0.987 | S. cerevisiae deletion strains, locus YOR070C, strain gyp1, hits give low values 1.03 | S. cerevisiae deletion strains, locus YOR080W, strain dia2, hits give low values 1.04 | S. cerevisiae deletion strains, locus YOR083W, strain WHI5 (second series), hits give low values 0.996 | S. cerevisiae deletion strains, locus YOR083W, strain WHI5, hits give low values 0.976 | S. cerevisiae deletion strains, locus YOR106W, strain vam3, hits give low values 1.05 | S. cerevisiae deletion strains, locus YOR136W, strain idh2, hits give low values 0.968 | S. cerevisiae deletion strains, locus YOR144C, strain elg1, hits give low values 0.985 | S. cerevisiae deletion strains, locus YOR184W, strain ser1, hits give low values 0.976 | S. cerevisiae deletion strains, locus YOR231W, strain MKK1, hits give low values 0.979 | S. cerevisiae deletion strains, locus YOR265W, strain rbl2, hits give low values 1.02 | S. cerevisiae deletion strains, locus YOR270C, strain vph1, hits give low values 1.05 | S. cerevisiae deletion strains, locus YOR290C, strain snf2, hits give low values 1.02 | S. cerevisiae deletion strains, locus YOR316C, strain cot1, hits give low values 0.977 | S. cerevisiae deletion strains, locus YPL051W, strain arl3, hits give low values 1.02 | S. cerevisiae deletion strains, locus YPL055C, strain LGE1, hits give low values 0.998 | S. cerevisiae deletion strains, locus YPL078C, strain atp4, hits give low values 1.02 | S. cerevisiae deletion strains, locus YPL106C, strain sse1, hits give low values 1.06 | S. cerevisiae deletion strains, locus YPL240C, strain hsp82, hits give low values 1.02 | S. cerevisiae deletion strains, locus YPL256C, strain CLN2, hits give low values 0.976 | S. cerevisiae deletion strains, locus YPR119W, strain clb2, hits give low values 0.985 | S. cerevisiae deletion strains, locus YPR141C, strain kar3, hits give low values 0.986 | S. cerevisiae deletion strains, locus YPR163C, strain tif3, hits give low values 0.979 | S. cerevisiae deletion strains, locus YPR167C, strain met16, hits give low values 0.98 | S. cerevisiae deletion strains, strain wtn01, hits give low values 1 | S. cerevisiae strains, strain wild type, hits give low values 0.994
